Reference: publication PMC4336329 (PLoS ONE, 2015)
About 14,000 (4.5%) of roughly 310,000 compounds showed an effect of 50% or more. The effect is printed as a negative number. The list comes from a sample in which strong results are over-represented; it also holds similar structures and randomly drawn compounds.

molecular target: human ether-à-go-go-related gene (hERG) potassium channel (human, UniProt Q12809); assay: primary screen, population patch clamp on CHO cells stably expressing hERG; higher = less effect of the substance
Sequence (Q12809 whole entry, looked up): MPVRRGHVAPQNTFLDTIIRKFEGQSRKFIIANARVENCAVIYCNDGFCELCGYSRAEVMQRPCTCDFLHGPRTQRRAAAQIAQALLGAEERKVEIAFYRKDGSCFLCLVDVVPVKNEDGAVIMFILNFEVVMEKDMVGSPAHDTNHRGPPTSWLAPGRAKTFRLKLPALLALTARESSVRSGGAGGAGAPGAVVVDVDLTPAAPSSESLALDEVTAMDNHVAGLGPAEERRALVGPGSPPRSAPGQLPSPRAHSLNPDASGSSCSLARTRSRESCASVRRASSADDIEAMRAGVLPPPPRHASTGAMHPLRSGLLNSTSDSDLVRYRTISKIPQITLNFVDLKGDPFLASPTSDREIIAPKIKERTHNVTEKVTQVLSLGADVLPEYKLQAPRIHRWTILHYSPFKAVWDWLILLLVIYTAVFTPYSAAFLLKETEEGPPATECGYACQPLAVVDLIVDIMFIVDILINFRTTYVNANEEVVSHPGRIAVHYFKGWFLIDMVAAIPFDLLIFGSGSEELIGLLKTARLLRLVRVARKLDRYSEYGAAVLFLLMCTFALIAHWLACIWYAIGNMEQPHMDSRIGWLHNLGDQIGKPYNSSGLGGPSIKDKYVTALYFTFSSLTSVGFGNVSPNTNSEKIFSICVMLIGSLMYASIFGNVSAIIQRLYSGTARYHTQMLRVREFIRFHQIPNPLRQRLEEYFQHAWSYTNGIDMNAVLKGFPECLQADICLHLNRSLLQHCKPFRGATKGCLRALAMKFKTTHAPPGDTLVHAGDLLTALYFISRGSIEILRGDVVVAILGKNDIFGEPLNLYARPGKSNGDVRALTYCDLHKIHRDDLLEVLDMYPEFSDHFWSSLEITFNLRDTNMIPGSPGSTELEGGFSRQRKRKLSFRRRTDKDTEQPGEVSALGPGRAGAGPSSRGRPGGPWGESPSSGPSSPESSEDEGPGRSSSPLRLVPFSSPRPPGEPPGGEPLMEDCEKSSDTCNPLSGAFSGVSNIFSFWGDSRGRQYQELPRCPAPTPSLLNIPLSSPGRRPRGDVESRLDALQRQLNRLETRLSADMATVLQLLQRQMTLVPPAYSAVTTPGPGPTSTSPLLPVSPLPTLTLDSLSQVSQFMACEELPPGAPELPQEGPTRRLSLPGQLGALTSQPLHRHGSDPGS
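Further: peak tail current of the secondary pulse compared with the same well before compound.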

SMILES	hERG current change (%, negative = inhibition) at 10uM [%]
COc1cccc(-n2nnnc2SCC(=O)NCc2ccco2)c1	-2.06
Cc1ccccc1CC(=O)N1CCCC(CNC(=O)c2ccc(F)cc2)C1 (stereo not drawn)	-2
O=C(Cc1cccs1)Nc1nc(-c2ccc(F)cc2F)cs1	-4.34
COc1ccc(-c2ccc(Nc3ccc(S(=O)(=O)N4CCCC4)cc3)nn2)cc1OC	6.55
CN1CCN(c2ccc(S(=O)(=O)N3CCCCC3)cc2NC(=O)/C=C/c2ccc(Cl)c([N+](=O)[O-])c2)CC1	-17.4
CC1CCC(C(C)C)C(OC(=O)COC(=O)c2cc(O)ccc2N)C1 (stereo not drawn)	12.9
CC(C)COP(=O)(c1ccc(N(C)C)cc1)C(O)c1ccc(Br)cc1 (stereo not drawn)	8.63
CC1CCCN(C(=O)CNC(=O)Cn2ccc3ccccc3c2=O)C1 (stereo not drawn)	-5.78
O=C(COc1ccc(S(=O)(=O)N2CCOCC2)cc1)N1CCc2ccccc2C1	-55.9
COc1ccccc1N1C(=O)CC(N2CCN(c3ccc([N+](=O)[O-])cc3)CC2)C1=O (stereo not drawn)	-68.6
NS(=O)(=O)c1ccc(F)c(C(=O)O)c1	8.68
Cc1cc(Cl)ccc1Oc1ncnc2oc(-c3ccccc3)cc12	-0.172
O=C(CCCn1c(=O)[nH]c2cc(Cl)ccc2c1=O)NCCN1CCN(c2ccccc2)CC1	-48.4
O=C(c1ccccc1)N1CCN(c2ncnc3c(-c4ccccc4)nsc23)CC1	6.38
COc1ccc(C(=O)Nc2ccc(N3CCN(Cc4ccccc4)CC3)cc2)cc1	-4.78
O=C(CCNC(=O)C1CCN(S(=O)(=O)c2ccccc2)CC1)NCc1ccc(Cl)cc1	8.88
CN(C)CCCn1c(=O)n(C2CCCCC2)c(=O)c2c3c(sc21)CCCCC3	-53.8
CCCCOc1ccc(CN2CCN(CC)CC2)cc1	-14.2
Cc1cc(NC(=O)CSc2ccc3nnc(-c4cccc(F)c4)n3n2)no1	-14.3
O=C(NC(=O)N1CCCCC1)c1ccc(Cl)cc1	15.7
CCN(CC)CCN(Cc1cc2cc3c(cc2[nH]c1=O)OCCO3)C(=O)NC1CCCCC1	-28.7
O=C(N/C(=C/c1ccc(Br)cc1)C(=O)N1CCCCC1)c1ccccc1F	-40.7
Nc1nc(Cl)cc(Sc2ccc(F)cc2)n1	7.51
CCOC(=O)c1ccc(NC(=O)C2C3C=CC(C3)C2C(=O)O)cc1 (stereo not drawn)	4.67
COc1ccc(NC(=S)NC(C)C(c2ccccc2)N2CCOCC2)cc1 (stereo not drawn)	7.52
O=C(Cc1ccccc1)N1CCN=C1SCc1ccc([N+](=O)[O-])cc1	-55.5

SMILES	hERG current change (%, negative = inhibition) at 10uM [%]
CN(C)S(=O)(=O)c1cccc(NC(=O)c2cc3ccccc3o2)c1	-13.7
Cc1ccc(NCc2nnc(SCc3ccc(C#N)cc3)n2Cc2ccco2)c(C)c1	-70.8
COc1cc(CC(NC(C)=O)C(=O)NC2CCN(S(=O)(=O)c3ccc(NC(C)=O)cc3)CC2)cc(OC)c1 (stereo not drawn)	21.7
O=C(Nc1cccc(C(=O)N2CCN(c3ccc(F)cc3)CC2)c1)c1ccccc1	-58.7
Cn1c(CSCc2ccc(F)cc2)nnc1SCC(=O)Nc1cccc(C(=O)O)c1	9.71
O=C(Nc1ccncc1)c1ccc2c(c1)OCCO2	11.8
Br.CC(C)Cc1ccc(C2=CSC3=NCCN23)cc1	-70.5
O=C(Nc1ccnn1C1CCN(CCCC2CCCC2)CC1)c1ccccc1	-73.1
Cc1cc(C)nc(-n2nc(C)c(C3(O)C(=O)Nc4ccc(F)cc43)c2N)n1 (stereo not drawn)	3.79
Cc1ccc(S(=O)(=O)N(C)C)cc1NC(=O)C1CCC1	12.2
CC1(OC(=O)C2CCCC2)C(=O)C=C2C=C(c3ccsc3)N(Cc3ccco3)C=C2C1=O (stereo not drawn)	-23.2
CCN(CC(=O)NCc1ccc(Cl)cc1)C(=O)c1cc2ccccc2o1	-32.2
CNC(=S)N(CCO)Cc1cc2cc3c(cc2[nH]c1=O)OCO3	24
CC(=O)Nc1ccc(N2CCCCC2)c(C(=O)Nc2cccc(C)c2)c1	-18.1
CCOC(=O)c1[nH]c2ccc(Br)cc2c1NC(=O)CCN1CCCC(C)C1 (stereo not drawn)	-73.1
O=C(Nc1ccc([N+](=O)[O-])cn1)c1cc(-c2cccc(Br)c2)nc2ccccc12	17.6
CSc1nc2ccc(NS(=O)(=O)c3ccc(CNC(C)=O)cc3)cc2s1	-0.24
Cl.c1ccc2c(c1)nc1n2CCN1CCN1CCCC1	-3.08
Cc1ccc(S(=O)(=O)N2CCCCC2)cc1C(=O)N(C)CCOc1ccccc1	-48
Cc1cccc(Cn2c(C(C)O)nc3ccccc32)c1 (stereo not drawn)	5.37
COc1ccc(Br)cc1-c1nc2c(c(=O)[nH]c(=O)n2Cc2ccccc2)n1C	5.42
CCOC(=O)c1[nH]c2ccccc2c1N=CN(CC)CC	-60.8
Cc1cc(-n2c(C)cc(C(=O)CSc3nnnn3-c3ccc(Cl)cc3)c2C)no1	-3.04
N#Cc1ccccc1OCC(=O)OCC(=O)N1CCN(C(=O)c2ccco2)CC1	3.22
CC(=O)c1ccc(N2CCN(CC(O)COC(c3ccccc3)c3ccccc3)CC2)cc1 (stereo not drawn)	-66.5
